A selection: hits, their analogues and other compounds. The true share with any hit is near 9.2%.
Rab9 promoter act – activates the Rab9 promoter; AID 485297; 2.8% of 320,000 active; Huh7 Rab9 promoter-luciferase reporter, luminescence, 24 h; Potency, µM (top dose mostly 9.22 µM), actives largely listed as activators; note: nearly all actives have a fitted effect of over 60% in size
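Luminescence read-out: Huh7 cells stably expressing Rab9-luciferase, treated 24 h with compound at 37 °C, then lysed with luciferase reagent for 10 min at ambient before reading.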
FLuc modulator – counter-screen for miR-21 project: firefly luciferase inhibitors or activators. 6.9% of 360,000 active. Potency, µM (highest dose often 57.5 µM), actives largely listed as inhibitors. P08659. purified FLuc, Km substrates, luminescence inhibition; note: nearly all actives have a fitted effect of over 55% in size
Target sequence (P08659 whole entry, looked up): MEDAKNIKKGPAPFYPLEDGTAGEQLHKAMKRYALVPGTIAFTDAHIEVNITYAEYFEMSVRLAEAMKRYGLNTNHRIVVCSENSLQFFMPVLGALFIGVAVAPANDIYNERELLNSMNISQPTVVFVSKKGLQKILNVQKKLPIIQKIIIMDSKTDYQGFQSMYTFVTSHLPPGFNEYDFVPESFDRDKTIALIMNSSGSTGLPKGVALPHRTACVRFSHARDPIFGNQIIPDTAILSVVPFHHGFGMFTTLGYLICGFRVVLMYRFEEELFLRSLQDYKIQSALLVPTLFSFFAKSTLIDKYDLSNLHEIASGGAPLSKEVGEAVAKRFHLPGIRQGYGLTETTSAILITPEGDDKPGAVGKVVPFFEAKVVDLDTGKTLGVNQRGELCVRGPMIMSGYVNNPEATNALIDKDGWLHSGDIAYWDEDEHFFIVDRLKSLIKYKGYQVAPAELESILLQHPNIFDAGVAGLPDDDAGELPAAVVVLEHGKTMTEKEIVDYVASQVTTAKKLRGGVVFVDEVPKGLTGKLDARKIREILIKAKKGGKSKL
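Purified P. pyralis luciferase, 10 nM final, with Km-level 10 uM D-luciferin and 10 uM ATP in 50 mM Tris acetate pH 7.5, 10 mM Mg acetate, 0.01% Tween-20, 0.05% BSA; 6-point qHTS titration about 60 µM downward; luminescence read.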
SMN2 splice enh – SMN2 splice variant enhancement. HEK293 SMN2-luciferase splicing reporter, luminescence, 30-36 h. Potency, µM (highest dose often 46.1 µM), most hits filed as activators. 2.8% of 210,000 active; note: nearly all actives have a fitted effect of over 55% in size
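HEK293 cells carry an SMN2 minigene-luciferase reporter in which exon 7 inclusion puts luciferase in frame. Cells were seeded at 2000 cells/well, attached for 10-12 hours, then exposed to compounds for 30-36 hours at 37C before ONE-Glo luminescence.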
ELG1 genotoxic – genotoxicity induction in ELG1-luciferase HEK293T cells | 1.3% of 330,000 active | Potency, µM (series often up to 46 µM), hits mostly activators | HEK293T ELG1-luciferase reporter, luminescence, 16 h | AID 504466; note: nearly all actives have a fitted effect of over 60% in size
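Step 1: seed 2,000 HEK293T ELG1-luciferase cells per well. Step 2: add compound or DMSO, incubate 16 hr at 37 °C. Step 3: ONE-Glo, 30 min at room temperature, read luminescence.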
ELG1 repair inh – blocks ELG1-dependent DNA repair in HEK293T cells | HEK293T ELG1-luciferase reporter, luminescence, 16 h; DNA damage induced by 5-fluorouridine | Potency, µM (titrated, usually from 46.1 µM), usual class: inhibitors | 2.3% of 330,000 active | AID 504467; note: nearly all actives have a fitted effect of over 55% in size
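Luminescence from the luciferase reporter, measured 30 min after ONE-Glo reagent at room temperature, was the read-out. Beforehand, 2,000 cells per well were exposed for 16 hr at 37 °C to 5-fluorouridine together with compound or vehicle.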
NPC1 promoter act – activators of NPC1 promoter | Huh7 NPC1 promoter luciferase reporter, 24 h | Potency, µM (top dose mostly 9.22 µM), actives largely listed as activators | 2.4% of 320,000 active | AID 485313; note: nearly all actives have a fitted effect of over 60% in size
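Huh7 reporter cells (NPC1 promoter driving luciferase) are dosed with compound for 24 h at 37 °C, 5% CO2; luciferase detection reagent is then added and luminescence measured after 10 min at ambient temperature.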
Numbers stand for hits; . = inactive; ? = inconclusive; / = no result shown; [ ] = remark or other dose. Calls come from the whole dose curve; as a rule, active = well fitted curve in the direction sought with a large enough effect; inconclusive = small, poorly fitted or top-dose-only effect, or another doubt; inactive = no such curve, though single readings can be large; an effect the other way counts as inactive or inconclusive.

SMILES	Rab9 promoter act	FLuc modulator	SMN2 splice enh	ELG1 genotoxic	ELG1 repair inh	NPC1 promoter act
CCCc1ccc2oc(C(=O)N3CCC[C@H]3CO)c(C)c2c1	3.2µM	11µM	/	?	?	6.3µM
O=C(CCCC(=O)OCC(=O)c1ccc(Cl)cc1)NC1CCCCC1	.	12µM	/	.	.	.
Cc1[nH]cnc1C(=O)N/N=C/c1ccc([N+](=O)[O-])s1	.	?	/	.	?	.
COc1ccc(OC)c(-c2csc(NC(=O)C3=COCCO3)n2)c1	.	11µM	/	.	.	.
COC(=O)CN1C(=O)S/C(=C/c2cc(C)n(C)c2C)C1=O	3.5µM	9.5µM	.	?	?	4µM
CN(C)c1ccc(/C=N\NC(=O)c2cccc3cc[nH]c23)cc1	?	12µM	/	?	?	.
CC(C)C(=O)NCc1cc(-c2ccccc2)no1	.	.	.	.	.	.
Cc1ccc(C)c(S(=O)(=O)/N=C(/Nc2ccccc2)c2ccccc2)c1	/	/	/	.	?	/
O=C(c1ccccc1)c1cc2ccccc2oc1=O	.	.	/	.	?	.
O=C(COC(=O)c1cccc(N2C(=O)C3CC=CCC3C2=O)c1)c1ccccc1 (configuration not stated)	.	2.4µM	/	.	.	.
O=S(=O)(Nc1cccc(-c2ccc(N3CCCCC3)nn2)c1)c1ccc(F)cc1F	/	1.9µM	/	/	/	/
CCOC(=O)N1CCC(=NNC(=O)c2cc3ccccc3cc2O)CC1	.	?	.	.	.	.
N#Cc1ccsc1NC(=O)c1ccc(Cl)c([N+](=O)[O-])c1	.	6µM	/	.	?	.
O=C(NCc1ccccc1)c1c[nH]c2cc3c(cc2c1=O)OCCO3	2.51µM	2.39µM	12.6µM	?	?	3.16µM
Clc1nc2c(-c3ccccc3)nnn2c2ccccc12	.	1.5µM	/	.	?	.
COc1ccc(-c2cn3cccnc3n2)cc1NC(=O)C(C)Oc1ccccc1 (configuration not stated)	.	27µM	/	.	?	.
COc1cc(C)ccc1OCc1cc(C(=O)N2C[C@H]3CC[C@H]2C3)no1	.	.	/	.	.	.
COC(=O)c1ccccc1NC(=O)Cn1c(=O)n(CCCCC(=O)NCc2ccc3c(c2)OCO3)c(=O)c2ccccc21	/	.	.	/	/	/
CCN(C(=O)CN1CC(C)OC(C)C1)c1c(N)n(Cc2ccccc2)c(=O)[nH]c1=O (configuration not stated)	.	.	.	.	.	.
O=C(CCCOc1ccc(Cl)cc1)N1CCCCC1	3.5µM	.	/	21µM	?	.
COC(=O)Cc1ccc(NC(=S)N2CCCCC2C)cc1 (configuration not stated)	.	4.8µM	.	.	?	.
Cc1ccc(NC(=O)NCCCN2CCCC2=O)cc1	.	?	.	?	?	.
COc1ccc(NC(=O)c2cc(C)on2)cc1	2.82µM	21.3µM	11.2µM	?	?	2.82µM
CCOC(=O)C1=C(C)Nc2sc(C(=O)c3ccc(C)cc3)c(N)c2C1c1ccc(C(=O)OC)cc1 (configuration not stated)	.	.	.	.	?	.
CC(=O)c1ccc(NC(=O)c2sc3nc(C)c(C)c(C)c3c2N)cc1	0.79µM	0.48µM	/	3.7µM	?	0.56µM
SMILES	Rab9 promoter act	FLuc modulator	SMN2 splice enh	ELG1 genotoxic	ELG1 repair inh	NPC1 promoter act
O=C(NNC(=S)Nc1ccccc1Cl)c1ccccc1Cl	.	.	/	.	.	.
O=C(COC(=O)c1ccc(Cl)c(S(=O)(=O)N2CCCCC2)c1)NCCc1ccccc1	.	.	/	.	.	.
CCOc1ccc(NCC(=O)Nc2ccc(C)cc2C)cc1	.	.[2.3 µM]	.	.	.	.
Cc1ccc2cc(NC(=O)Cc3ccccc3)ccc2n1	2µM	3.4µM	/	?	?	1.4µM
Cc1ccccc1NC(=O)Cc1nnc(SCC(=O)N2CCOCC2)n1C	.	.	/	.	.	.
COc1ccccc1CNc1ccc(N2CCCCC2)cc1	.	15.1µM	.	?	?	.
C[C@@H]1C[C@H](O)c2cc(Cl)ccc2N1	.	.	.	.	.	.
COc1ccccc1N1CCN(C(=O)c2ccc(CN3CCOCC3)cc2)CC1	.	.	.	.	.	.
